The full list was thinned out, with hits kept by preference.
Tg IFNy HTS – T. gondii growth inhibition under IFN-gamma | Toxoplasma gondii growth in IFN-gamma-treated host cells; active compounds read low | activity change, negative = inhibition, % (test concentration not listed) | 3.8% of 69,000 active | AID 1259416; in the data active = activity change below about -70%, passing the limit was not always enough;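 also: host cells are HeLa cells infected with Toxoplasma gondii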
Numbers stand for hits; n = inactive; ! = repeats disagree.

SMILES	Tg IFNy HTS
CC(C)CCN1C2(CCN(C(=O)Cc3cccnc3)C2)c2ccccc2S1(=O)=O (stereo not given)	n
COCc1nn(C)c2c1CN(c1ccc(C)nn1)CC2	n
CC(C)=CCc1c2c(c3occ(-c4ccc(O)c(O)c4)c(=O)c3c1O)C=CC(C)(C)O2	n
CSc1sc(C2=NNC(O)(C(F)(F)F)C2)c2c1C(=O)CCC2(C)C (stereo not given)	-96
Cc1nc(CN2CCN(CCC(=O)Nc3nccs3)CC2)no1	n
Cc1oc(-c2ccccc2)nc1Cn1nnc(-c2nc(-c3cccc(Cl)c3)no2)c1C	n
c1ccc2[nH]c(CC3CCCN(Cc4cc5n(n4)CCCNC5)C3)nc2c1 (stereo not given)	n
CC1=C(C(=O)NCCN(C)C2CCCCC2)C2(CCN(Cc3ccccc3)CC2)OC1=O	n
COc1cc(C(=O)Oc2cc(C)cc(C)c2)cc(OC)c1OC	n
COc1cccc(-c2ccc(C3[C@@H]4CN(S(=O)(=O)Cc5ccccc5)C[C@H]3N4)cc2)c1 (stereo not given in full)	-81
CC1CCN(c2ncnc3c2cnn3CC(=O)Nc2cccc(Cl)c2)CC1	-86.8
Cc1ccsc1CN(Cc1ccncc1)C1CCCC1	n
Cn1cnc([N+](=O)[O-])c1Sc1ncnc2nc[nH]c12	-85.7
O=C(c1cc2cccnc2n(Cc2ccc(F)cc2)c1=O)N1CCN(c2cccc(Cl)c2)CC1	-119.3
CCOC(=O)c1ccc(NC(=O)NCC(c2cccnc2)c2c[nH]c3ccccc23)cc1 (stereo not given)	n
Cc1nc(N2CCCC2)nc2c1CCN(C(=O)NC(C)C)CC2	n
COCC(=O)N1CCc2ncc(CN(C)Cc3cncnc3)n2CC1	n
CCCS(=O)(=O)Nc1ccc(F)c(C(=O)c2c[nH]c3ncc(Cl)cc23)c1F	n
Cc1oc(C2CCN(S(=O)(=O)c3cccc(F)c3)CC2)nc1C(=O)N1CCCC1	n
CCC(CC)C(=O)N1C[C@@H]2CN(c3ncccn3)CC[C@H]2C1	n
O=C(CN1CCCCC1)Nc1nc(-c2ccccc2)cs1	n
OC(c1ccccc1)(c1ccccc1)C1CCN(C(=S)Nc2ccc(Cl)cc2)CC1	n
CCc1csc(-c2cccc(C(=O)N3CCCC3)c2)n1	n
CCC(CC)C(=O)N1CCCc2c(cnn2-c2ccc(OC)cc2)C1	-97.4
Cc1ccc(NC(=O)c2c(O)c3cccnc3n(-c3cccc(F)c3)c2=O)cc1	n
SMILES	Tg IFNy HTS
CCOc1ccc(-c2noc(-c3c(O)c4ccccc4n(C)c3=O)n2)cc1	n
COc1cccc(CNC(=O)c2c(O)c3cccnc3n(-c3ccccc3)c2=O)c1	n
Cc1cc(C)n(C2=NCCN2S(=O)(=O)c2cc(C(F)(F)F)cc(C(F)(F)F)c2)n1	-90
CCc1ccccc1NC(=O)N1CCc2nc(-c3ccc(OC)c(OC)c3)sc2C1	n
CC(C)N1CCC(c2nc3ccc(NC4CCC4)cn3n2)CC1	n
Cc1cc(CN(C)C(=O)c2cccc(NCc3ccc(C)s3)c2)on1	n
COc1ccc(-c2nc(Nc3ccc(F)cc3Cl)c3ccccc3n2)cc1	n
CN(C)C1CCN(C(=O)c2cc3c(c4ccccc4n3CC3CC3)n2-c2ncccn2)CC1	n
CCOC(=O)c1nnn(-c2nonc2N)c1CN1CCCCC1C (stereo not given)	n
COc1cc(NS(C)(=O)=O)ccc1Cc1c2ccccc2nc2ccccc12	-83.3
C[C@H](CO)N1C[C@H](C)[C@H](CN(C)Cc2ccc(Cl)c(Cl)c2)Oc2c(NS(=O)(=O)c3ccc(F)cc3)cccc2C1=O	-85.1
CN(C)C(=O)N1CCC2(CC1)CC(CC(=O)Nc1cccnc1)c1ccccc1O2 (stereo not given)	-113
Cn1nc(C(=O)Nc2ccc(N3CCCCC3)c(C(F)(F)F)c2)ccc1=O	n
CCN1c2ccccc2-n2cccc2C12CCN(C(=O)Nc1ccccc1C(F)(F)F)CC2	n
CCc1ccc(S(=O)(=O)N2CCC3(CCCN(c4ccccn4)C3)C2)cc1 (stereo not given)	n
COc1ccc(N(Cc2nc(-c3ccc(OC(C)C)cc3)oc2C)S(=O)(=O)c2cccs2)cc1	n
CC(C)c1nn(-c2ccccc2)c2c1C(c1ccoc1)CC(=O)N2 (stereo not given)	n
Cn1c2ccccc2c2c1cc(C(=O)Cc1ccccn1)n2-c1ncccn1	n
Cc1ccsc1CN(C)c1nc(-c2cccnc2)nc2c1cnn2C	-74
O=c1[nH]c(=O)n([C@H]2CC(O)[C@@H](CO)O2)cc1/C=C/Br (stereo not given in full)	n
Cc1oc(C2CCN(C(=O)Nc3cc(F)cc(F)c3)CC2)nc1C(=O)N1CCCC1	n
Cc1c(S(=O)(=O)N2CCN(c3nsc4ccccc34)CC2)cnn1C(F)F	n
CNC(=O)[C@@H]1CC2CN(S(=O)(=O)c3cccc(C)c3)CC2N1C (stereo not given in full)	n
Cc1ccc(NC(=O)Cn2c(=O)cc(-c3nc(C(C)C)no3)c3ccccc32)c(Cl)c1	n
Cc1nc(C(F)(F)F)ccc1C(=O)Sc1ccc(F)cc1	n
SMILES	Tg IFNy HTS
COc1ccc(-c2nc(Cn3ccn4nc(-c5ccccc5)cc4c3=O)c(C)o2)cc1	n
CN(C)c1cccc(C(=O)N2CCC3(CC2)Nc2ccc(Cl)cc2-n2cccc23)c1	n
Cc1ccc(-c2nnc(SCC(=O)c3ccc4c(c3)n(C)c(=O)n4C)n2C)cc1	-98
CCc1ccc(Nc2nc(C(=O)NC)nc3ccccc23)cc1	n
Cc1nc(-c2ccccn2)nc(SCC(=O)N2CCOCC2)c1Cl	n
O=C(NC1CCCCCCC1)C1CC(=O)N(CCc2c[nH]c3ccc(Cl)cc23)C1 (stereo not given)	-92
Cc1ccc(Nc2nc(C(=O)Nc3ccc4c(c3)OCCO4)nc3ccccc23)cc1	n
CCOCC12CCCOC1CCN(Cc1cccs1)C2 (stereo not given)	n
Cc1ccc(Cl)cc1NC(=O)c1nnn(Cc2nc(-c3ccccc3)oc2C)c1C	n
CCc1noc(CC)c1C(=O)Nc1nc(CS(=O)(=O)c2ccc(C)cc2)cs1	n
Cc1oc(-c2ccc(Cl)cc2)nc1Cn1ccn2nc(-c3ccccc3)cc2c1=O	n
C/C=C/c1ccc(C2[C@H]3CNC[C@@H]2N3C(=O)NCCC)cc1 (stereo not given in full)	n
CCC(c1cccnc1)N(C)Cc1ccc(S(C)(=O)=O)cc1 (stereo not given)	n
Fc1ccc(CSc2nnnn2-c2ccc3c(c2)OCO3)c(Cl)c1	-72
O=C(COc1ccc(Cl)cc1)ON=C1C2CC3CC(C2)CC1C3	n
Cc1ccc2c(Br)cc(Br)c(OC(=O)c3ccccc3)c2n1	-85
COc1ccc2c3c([nH]c2c1)[C@H](CO)N(C(=O)Nc1cccc(F)c1)CC31CCN(S(=O)(=O)c2cccc(C)c2)CC1	n
O=C(CCc1n[nH]c2c1CCCC2)N1CCCC(COc2ccc(F)cc2)C1 (stereo not given)	n
Cc1oc(C2CCN(S(=O)(=O)c3ccccc3F)CC2)nc1C(=O)N1CCCC1	n
COc1cc(OC(C)=O)c(-c2cc(OC(C)=O)c(OC)cc2OC(C)=O)cc1OC(C)=O	n
O=C(Nc1ccccc1Sc1c(Cl)cncc1Cl)c1cccs1	n
CCCNC(=O)N(C)C[C@@H]1Oc2cc(C#C[C@@H](C)O)ccc2S(=O)(=O)N([C@@H](C)CO)C[C@@H]1C	n
O=C(O)c1ccc(-c2c[nH]c3ncc(-c4ccccc4)cc23)cc1C1CCCC1	-85
CNCC[C@@H](Oc1ccccc1C)c1ccccc1	n
Cc1cc(C)c2nc(C)cc(C(=O)Nc3ccccc3-c3ccccc3)c2c1	n
Cc1ccc(NC(=O)CC(=O)NCCCn2ccnc2)cc1Cl	n
